Hits are enriched below; roughly 12% of the tested compounds scored in any of these assays.
Sfp PPTase inh: inhibitors of Bacillus subtilis Sfp phosphopantetheinyl transferase. AID 1490. actives 3.5% (n = 310,000). Biochemical Sfp PPTase activity, qHTS. Potency, µM, without a hit: largest response in the series, negative = inhibition, hits mostly inhibitors. Q9F4F7;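 further: the enzyme is Sfp with the accession as filed and its product quenches rhodamine fluorescence; 0% = enzyme reaction without inhibitor and -100% = no enzyme wells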
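Step 1, compound plus 15 nM Sfp-PPTase, 15 min, room temperature. Step 2, add rhodamine-CoA (5 uM) and BHQ-2-YbbR (12.5 uM). Step 3, read 525/598 nm fluorescence at 0 and 30 min.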
G9a block: blocks human histone lysine methyltransferase G9a. G9a H3K9 monomethylation, AlphaScreen, 2 h. Potency, µM (top dose mostly 102 µM), without a hit: at the highest dose activity, negative = inhibition, hits mostly inhibitors. actives 8.8% (n = 350,000); further: on the % scale 0 is the no-effect control and ±100 the full control effect; nearly all actives have a fitted effect of over 75% in size
Target sequence (Q96KQ7 913-1193 limits assumed): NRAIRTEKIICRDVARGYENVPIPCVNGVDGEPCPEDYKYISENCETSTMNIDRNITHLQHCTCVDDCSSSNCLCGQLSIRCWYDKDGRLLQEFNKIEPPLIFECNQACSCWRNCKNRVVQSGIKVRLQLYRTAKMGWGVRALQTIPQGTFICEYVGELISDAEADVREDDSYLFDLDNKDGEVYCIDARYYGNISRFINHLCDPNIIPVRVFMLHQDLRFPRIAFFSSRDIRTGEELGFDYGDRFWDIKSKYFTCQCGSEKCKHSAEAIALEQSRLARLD
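G9a (20 nM) preincubated 15 min RT with compounds, then 500 nM biotinylated H3K9 peptide and 20 uM SAM added; 2 h RT reaction. Monomethyl-H3K9 product detected by AlphaScreen with anti-H3K9me1 antibody, streptavidin donor and anti-rabbit IgG acceptor beads.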
HP1b chromo inh: blocks HP1-beta chromodomain binding to methylated histone tails | P83916 | AlphaScreen HP1-beta / biotin-H3K9me3 peptide binding | Potency, µM (top dose mostly 114 µM), for the others: top-dose activity change, negative = inhibition, hits mostly inhibitors | actives 0.56% (n = 390,000) | AID 540317; further: nearly all actives have a fitted effect of over 70% in size
Target sequence (P83916 whole entry, looked up): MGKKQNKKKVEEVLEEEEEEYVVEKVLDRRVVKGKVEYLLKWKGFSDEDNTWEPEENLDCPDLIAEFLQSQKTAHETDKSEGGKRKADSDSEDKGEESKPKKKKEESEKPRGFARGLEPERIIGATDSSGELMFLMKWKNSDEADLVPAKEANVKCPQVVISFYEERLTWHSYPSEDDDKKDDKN
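HP1-beta protein (50 nM final) preincubated 30 min at room temperature with biotinylated H3(1-18)K9me3 peptide (50 nM) in PBS pH 7.4, 0.01% Tween-20, then compound added for 30 min. AlphaScreen streptavidin donor/nickel chelate acceptor beads (10 ug/mL final), 30 min dark, luminescence read.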
JMJD2A Tudor: JMJD2A Tudor domain (human) inhibition | Potency, µM (highest dose often 114 µM), for inactives: at the highest dose activity change, negative = inhibition, most hits filed as inhibitors | AlphaScreen JMJD2A-Tudor / H3K4me3 peptide binding | AID 504339 | actives 4.4% (n = 390,000); further: on the % scale 0 is the no-effect control and ±100 the full control effect; nearly all actives have a fitted effect of over 50% in size
BAZ2B inh: inhibitors of human BAZ2B bromodomain; actives 4.4% (n = 360,000); Potency, µM (top dose mostly 114 µM), without a hit: at the top dose activity change, negative = inhibition, actives largely listed as inhibitors; AID 504333; AlphaScreen BAZ2B-H3K14Ac peptide displacement; Q9UIF8; further: on the % scale 0 is the no-effect control and ±100 the full control effect; nearly all actives have a fitted effect of over 60% in size
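AlphaScreen luminescence quantifies BAZ2B engagement of H3K14Ac peptide; the protein and biotinylated peptide are both at 50 nM final, buffer PBS pH 7.4 with 0.01% Tween-20, all steps at room temperature.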
An asterisk follows results filed as active; ? = inconclusive; . = no result shown; ! = a repeat was not active; [ ] = remark or other dose. The call rests on the fitted dose curve; in most records, active means well fitted curve in the direction sought with a large enough effect; inconclusive means small, poorly fitted or top-dose-only effect, or another doubt; inactive means no such curve, though single readings can be large; an effect the other way counts as inactive or inconclusive. Potency means the concentration at half of the fitted maximal effect.

SMILES | Sfp PPTase inh | G9a block | HP1b chromo inh | JMJD2A Tudor | BAZ2B inh
O=C(CN1CCN(C(=O)c2cccc(S(=O)(=O)N3CCCC3)c2)CC1)Nc1cccc(F)c1 | . | 56.2µM* | 28.7% | -11.7% | 14.0%
CSc1cccc(NC(=O)c2ccc3c(c2)CCCN3S(C)(=O)=O)c1 | . | 3.7%[59 µM] | 30.0% | -29.9% | -16.1%
COc1ccc(C2=NNC(c3cccnc3)=Nc3ccc(OC)cc32)cc1 | ? | -36.9% | 14.7% | -24.3%[57.1 µM] | ?
CC(C)C(=O)NC(c1ccc(Cl)cc1Cl)c1ccc2cccnc2c1O (stereo unspecified) | 6.0% | 43.8%[0.501 µM] | 34.0% | -14.3% | ?
CCc1ccccc1-n1c(SCC(=O)N2CCCC2)nnc1-c1ccccn1 | 9.4% | -8.9%[59 µM] | 19.2% | ? | 56.2µM*
O=[N+]([O-])c1cc(Br)c2nsnc2c1N1CCOCC1 | -3.0% | . | 20µM* | 39.8µM* | 31.6µM*
c1ccc(-c2noc(-c3cccc4ccccc34)n2)cc1 | -13.5% | 52.8%[12.7 µM] | 202.7% | 29.2% | 365.1%
COC(=O)c1cc(C)nc2c1c(=O)nc(SCc1ccccc1F)n2C1CC1 | . | 0.7%[59 µM] | 21.8%[57 µM] | -17.2% | -0.4%
COCCNC(=O)c1ccc2c(=O)n(Cc3ccco3)c(SCC(=O)Nc3ccc(OC)cc3OC)nc2c1 | -1.6% | 25.1% | 13.0% | 56.2µM* | 3.9%
Oc1ccc(/C(Cc2ccc3ccccc3n2)=N\Nc2ccccc2)c(O)c1 | -30.0% | 7.94µM* | 70.8µM* | 50.1µM* | ?
CC(=O)OCC(=O)N1N=C(c2ccc3ccccc3c2)CC1c1ccccc1 (stereo unspecified) | 25.1µM* | -8.8% | 26.3% | -17.5% | -18.9%
Clc1ccc(-c2ccc(SCc3ccccn3)nn2)cc1 | 15.2% | -1.3% | 17.4% | -23.5% | 6.3%
COc1cc(/C=C/C(=O)OCC(=O)NCC(=O)Nc2cccc(C)c2C)ccc1OC(F)F | . | 9.5%[59 µM] | 33.4% | 3.9% | -3.9%
CC1(C)CC(=O)C(C(C2=C(O)CC(C)(C)CC2=O)c2cccc(O)c2)C(=O)C1 (stereo unspecified) | 22.4µM* | ? | 43.7% | -11.9% | 3.1%
O=C(Cn1c(=O)n(Cc2ccco2)c(=O)c2ccccc21)Nc1ccc(Cl)cc1Cl | . | 1.6%[59 µM] | 7.6% | -7.2% | 0.2%
COc1ccc(CN2C(=O)c3cccnc3C2=O)cc1S(=O)(=O)N1CCCC(C)C1 (stereo unspecified) | 13.9% | 18.1% | 41.3% | -11.1% | 56.2µM*
CC(C)c1nnc(NC(=O)C2CCN(C(=O)c3ccco3)CC2)s1 | -25.2% | 31.6µM* | -4.5% | -2.8% | 2.5%
COc1cccc(CNC(=O)CNS(=O)(=O)c2ccc3nc(C)sc3c2)c1 | . | -5.6%[59 µM] | 56.2% | -10.7% | 8.2%
Cc1ccc(N2CCN(C(=S)c3ccc(-c4ccccc4[N+](=O)[O-])o3)CC2)cc1 | 17.8µM* | 7.08µM* | 14.1µM* | 31.6µM* | 10µM*
O=C(Oc1ccccc1C(=O)N1CCOCC1)c1cccc(Br)c1 | 0.3% | -3.7% | 38.0% | -10.6% | -4.7%
CC(=O)N(C)C | 14.8% | 27.2%[59 µM] | . | . | .
CCOC(=O)c1c(NC(=O)COC(=O)c2ccc(O)cc2)sc(C(=O)NC)c1C | . | . | 25.1% | -27.1% | .
COc1ccc2c(c1)/C(=N/OC(=O)c1cccs1)CCC2 | -14.7% | 69.8%[59 µM] | 72.4% | 43.6% | 23.4%
Cc1ccc(C(C)C)c(OCCCN(C)Cc2ccccc2)c1 | -74.8% | 10µM* | ? | 22.4µM* | ?
CCOc1ccc(CCN2C(=S)N([C@@H](CC(C)C)CN3CCCC3CN3C(=S)NC[C@@H]3Cc3ccc(O)cc3)C[C@@H]2CC(C)C)cc1 (stereo partly specified) | . | . | 12.8% | ? | .
SMILES | Sfp PPTase inh | G9a block | HP1b chromo inh | JMJD2A Tudor | BAZ2B inh
NS(=O)(=O)c1ccc(NC(=O)COC(=O)CSc2n[nH]c(-c3ccccc3)n2)cc1 | 8.2% | 31.6µM* | 35.3% | -6.4% | -8.2%
CCOC(=O)c1cc(CNC(=O)c2c(C)oc3c2CCCC3)c(C)o1 | -10.5% | 50.1µM* | -9.2% | -30.0% | ?
CC1(C)Cc2c(c(N3CCOCC3)nc3sc(C(=O)N4CCCCC4)c(N)c23)CO1 | 15.8µM* | 4.47µM* | 27.0% | ? | -36.1%
Cc1ccc(Cn2c(-c3ccccc3)nc3ccccc32)cc1 | . | 5.2%[59 µM] | 69.2% | 16.8% | 28.3%
O=C(Nc1cc(C(=O)Nc2ccc(S(=O)(=O)O)cc2S(=O)(=O)O)cc(C(=O)Nc2ccc(S(=O)(=O)O)cc2S(=O)(=O)O)c1)Nc1cc(C(=O)Nc2ccc(S(=O)(=O)O)cc2S(=O)(=O)O)cc(C(=O)Nc2ccc(S(=O)(=O)O)cc2S(=O)(=O)O)c1 | 6.1% | 0.0708µM* | . | . | .
O=C(O)c1c2c(nc3ccc(Cl)cc13)CCC2 | 1.0% | 39.8µM* | 13.9% | -22.6% | ?
COc1cccc(N2CCN(CC(=O)C34CC5CC(CC(C5)C3)C4)CC2)c1 | 11.2% | -23.3% | 3.9% | -22.0% | ?
O=C1Nc2c(Cl)cc(Cl)cc2C1=O | . | . | 8.2%[57 µM] | -8.3% | .
CCc1ccc(S(=O)(=O)c2cn(CC(=O)Nc3cccc(C)c3)c3ccc(Cl)cc3c2=O)cc1 | . | 1.7%[59 µM] | 36.3% | -3.6% | -10.0%
COC(=O)c1ccccc1NC(=S)NC(=O)c1ccc2c(c1)OCO2 | -14.2% | 39.8µM* | 9.3% | -7.6% | -18.9%
CCn1c(=O)c(=O)[nH]c2cc(C(=O)NCC3CCCCC3)ccc21 | 2.4% | ? | 23.0% | -19.6% | 5.4%
O=C1[O][Bi][O]c2ccccc21 | 9.2% | 3.16µM* | . | . | .
CCOC(=O)c1c(-c2ccc(C)o2)csc1NC(=O)CN1CCCCC1 | 7.94µM* | 39.8µM* | 20.7% | 19.2% | ?
CC(=O)Nc1ccc(OCc2cccc([N+](=O)[O-])c2)cc1 | 15.1% | 8.4% | 11.8% | -16.4% | -20.8%
COc1cc(NS(=O)(=O)c2cn(C)cn2)cc(OC)c1OC | 0.5% | 78.2% | 38.9% | -3.1% | -16.3%
COC(=O)c1ccc(C)c(NC(=O)CCc2cc(OC)c(OC)c(OC)c2)c1 | 3.5% | 44.7µM* | 19.1% | 8.4% | -2.0%
CCOC(=O)C1CCCCN1Cc1cc(OC)ccc1OC (stereo unspecified) | -13.2% | 12.6µM* | ? | 17.8µM* | ?
O=S(=O)(N/N=C/c1ccc(Cl)cc1)c1ccc(Cc2ncc(C(F)(F)F)cc2Cl)s1 | 16.6% | 28.2µM* | -24.2% | ? | -33.5%
FC(F)(F)c1cccc(N2CCN(Cc3cccnc3)CC2)c1 | -27.8% | 14.1µM* | ? | 1.26µM* | -33.6%
COc1cc(C=O)ccc1OCC(=O)Nc1ccc2c(c1)OCO2 | 14.5% | 56.1% | 14.9% | -4.6% | 1.7%
CCN1CCC(N(Cc2ccc3c(c2)OCO3)C(=O)Nc2cc(Cl)ccc2C(=O)OC)CC1 | . | 0.1%[59 µM] | -2.0% | -26.7% | -26.4%
Cc1ccccc1-n1ccnc1SCC(=O)O | 4.8% | -15.1% | 25.1% | -12.4% | -21.0%
CCN(C(=O)COC(=O)CCc1ccc(OC)cc1)c1c(N)n(Cc2ccccc2)c(=O)[nH]c1=O | . | -38.6% | 18.2% | -3.4% | 3.8%
Cc1nc(=O)c(-c2ccccc2)c(C)n1-c1ccc(C(=O)O)cc1 | 3.5% | ? | 22.3% | -27.0% | -7.1%
NS(=O)(=O)c1ccc(NCc2ccccc2OCc2ccccc2F)cc1 | 1.4% | -1.5% | 17.9% | ? | -34.6%

Assay outcomes as filed in PubChem.
